# Measurements published in the supplement of paper PMC8728848.
# The entries come from a sample that favours the strongest signals as a whole.
# B1: LecB LY19 (Pseudomonas aeruginosa) (protein)
# chain: MATQGVFTLPANTQFGVTAFANSAGTQTVNVQVNNETVATFTGQSTNNGIIGSKVLNSGGGGKVQILVSVNGRSSDLVSAQVILANELNFALVGSEDSTDNDYNDAVVVINWPLG
# Experiments:
# Assay in all cases: glycan array binding signal (z-score within array); higher = stronger binding
# Conditions in all cases: glycan notation: IUPAC condensed, linker removed
# Gal(b1-3)GlcNAc6S = target: Gal(b1-3)GlcNAc6S
# How it was run: (§1)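 Columns mapping to the same glycan were averaged after glycan names were converted to IUPAC-condensed notation. The data come from 3228 arrays in the Consortium for Functional Glycomics database, limited to those with an available protein sequence. Binding is reported as a within-array Z-score averaged across arrays of one protein sequence and across linkers.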
# [1] = target: Gal(b1-3)[Fuc(a1-4)]GlcNAc(b1-3)Gal(b1-3)[Fuc(a1-4)]GlcNAc
# How it was run: as §1
# [2] = target: Gal(b1-3)[Fuc(a1-4)]GlcNAc(b1-3)Gal(b1-4)[Fuc(a1-3)]GlcNAc
# How it was run: as §1
# Gal(b1-4)GlcNAc = target: Gal(b1-4)GlcNAc
# How it was run: as §1
# [3] = target: Gal(b1-4)GlcNAc(b1-2)[Gal(b1-4)GlcNAc(b1-4)]Man(a1-3)[Gal(b1-4)GlcNAc(b1-2)Man(a1-6)]Man(b1-4)GlcNAc(b1-4)GlcNAc
# How it was run: as §1
# [4] = target: Gal(b1-4)GlcNAc(b1-2)[Gal(b1-4)GlcNAc(b1-6)]Man(a1-6)[GlcNAc(b1-4)][Gal(b1-4)GlcNAc(b1-2)Man(a1-3)]Man(b1-4)GlcNAc(b1-4)GlcNAc
# How it was run: as §1
# [5] = target: Gal(b1-4)GlcNAc(b1-3)Gal(b1-4)GlcNAc(b1-6)[Gal(b1-3)]GalNAc
# How it was run: as §1
# [6] = target: Gal(b1-4)GlcNAc(b1-3)[GlcNAc(b1-6)]Gal(b1-4)GlcNAc
# How it was run: as §1
# [7] = target: Gal3S(b1-3)[Fuc(a1-4)]GlcNAc
# How it was run: as §1
# Gal6S(b1-4)Glc6S = target: Gal6S(b1-4)Glc6S
# How it was run: as §1
# GalNAc(b1-6)GalNAc = target: GalNAc(b1-6)GalNAc
# How it was run: as §1
# Glc(a1-6)Glc(a1-6)Glc = target: Glc(a1-6)Glc(a1-6)Glc
# How it was run: as §1
# [8] = target: GlcNAc(b1-2)[GlcNAc(b1-4)]Man(a1-3)[GlcNAc(b1-4)][GlcNAc(b1-2)Man(a1-6)]Man(b1-4)GlcNAc(b1-4)GlcNAc
# How it was run: as §1
# [9] = target: GlcNAc(b1-3)Gal(b1-3)GalNAc
# How it was run: as §1
# [10] = target: GlcNAc(b1-3)Gal(b1-4)GlcNAc(b1-3)Gal(b1-4)GlcNAc(b1-3)Gal(b1-4)GlcNAc(b1-3)Gal(b1-4)GlcNAc(b1-2)[GlcNAc(b1-3)Gal(b1-4)GlcNAc(b1-3)Gal(b1-4)GlcNAc(b1-3)Gal(b1-4)GlcNAc(b1-3)Gal(b1-4)GlcNAc(b1-6)]Man(a1-6)[GlcNAc(b1-3)Gal(b1-4)GlcNAc(b1-3)Gal(b1-4)GlcNAc(b1-3)Gal(b1-4)GlcNAc(b1-3)Gal(b1-4)GlcNAc(b1-2)Man(a1-3)]Man(b1-4)GlcNAc(b1-4)[Fuc(a1-6)]GlcNAc
# How it was run: as §1
# Man(a1-6)Man = target: Man(a1-6)Man
# How it was run: as §1
# [11] = target: Neu5Ac(a2-3)Gal(b1-4)GlcNAc(b1-3)Gal(b1-4)GlcNAc
# How it was run: as §1
# [12] = target: Neu5Ac(a2-3)Gal(b1-4)GlcNAc(b1-3)Gal(b1-4)GlcNAc(b1-6)[Gal(b1-3)]GalNAc
# How it was run: as §1
# [13] = target: Neu5Ac(a2-3)Gal(b1-4)GlcNAc(b1-6)[Gal(b1-3)]GalNAc
# How it was run: as §1
# [14] = target: Neu5Ac(a2-3)[GalNAc(b1-4)]Gal(b1-4)GlcNAc(b1-3)GalNAc
# How it was run: as §1
# [15] = target: Neu5Ac(a2-6)Gal(b1-4)GlcNAc(b1-2)Man(a1-3)[Neu5Ac(a2-3)Gal(b1-4)GlcNAc(b1-2)Man(a1-6)]Man(b1-4)GlcNAc(b1-4)GlcNAc
# How it was run: as §1
# [16] = target: Neu5Ac(a2-6)Gal(b1-4)GlcNAc(b1-2)Man(a1-6)[Man(a1-3)]Man(b1-4)GlcNAc(b1-4)GlcNAc
# How it was run: as §1
# [17] = target: Neu5Ac(a2-6)GalNAc(b1-4)GlcNAc
# How it was run: as §1
# [18] = target: Neu5Ac(a2-8)Neu5Ac(a2-8)Neu5Ac(a2-3)[GalNAc(b1-4)]Gal(b1-4)Glc
# How it was run: as §1
# Neu5Gc(a2-3)Gal(b1-4)Glc = target: Neu5Gc(a2-3)Gal(b1-4)Glc
# How it was run: as §1
# [19] = target: Neu5Gc(a2-8)Neu5Gc(a2-3)Gal(b1-4)GlcNAc(b1-3)Gal(b1-4)GlcNAc
# How it was run: as §1
binder,measurement,setting,value
B1,glycan array binding signal (z-score),Gal(b1-3)GlcNAc6S,-0.533
same,glycan array binding signal (z-score),[1],3.35
same,glycan array binding signal (z-score),[2],4.05
same,glycan array binding signal (z-score),Gal(b1-4)GlcNAc,-0.551
same,glycan array binding signal (z-score),[3],-0.3
same,glycan array binding signal (z-score),[4],-0.542
same,glycan array binding signal (z-score),[5],-0.545
same,glycan array binding signal (z-score),[6],0.575
same,glycan array binding signal (z-score),[7],3.07
same,glycan array binding signal (z-score),Gal6S(b1-4)Glc6S,-0.533
same,glycan array binding signal (z-score),GalNAc(b1-6)GalNAc,-0.559
same,glycan array binding signal (z-score),Glc(a1-6)Glc(a1-6)Glc,-0.491
same,glycan array binding signal (z-score),[8],-0.556
same,glycan array binding signal (z-score),[9],-0.542
same,glycan array binding signal (z-score),[10],0.196
same,glycan array binding signal (z-score),Man(a1-6)Man,-0.329
same,glycan array binding signal (z-score),[11],-0.547
same,glycan array binding signal (z-score),[12],-0.554
same,glycan array binding signal (z-score),[13],-0.147
same,glycan array binding signal (z-score),[14],-0.553
same,glycan array binding signal (z-score),[15],-0.539
same,glycan array binding signal (z-score),[16],0.735
same,glycan array binding signal (z-score),[17],-0.55
same,glycan array binding signal (z-score),[18],-0.546
same,glycan array binding signal (z-score),Neu5Gc(a2-3)Gal(b1-4)Glc,-0.511
same,glycan array binding signal (z-score),[19],-0.556
